PNC assembly inh: inhibitors of perinucleolar compartment assembly. PC3M PTB-GFP, PNC prevalence imaging, 16 h; hits give low values. activity change (PNC), negative = inhibition, % at 10 µM. 3.1% of 140,000 active. AID 2417;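 active means readout at or below -70, meaning at least 70% loss of cells showing the perinucleolar compartment, a nuclear body marking cancer cells; inconclusive means readout between -30 and a set limit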;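 further: plate controls were DMSO wells for no effect and camptothecin positive control wells for full effect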
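PC3M cells stably expressing PTB-GFP, 750–1000 cells/well, treated 16 h at 37 °C with compound (23 nl of library stock), in duplicate. After paraformaldehyde fixation and Hoechst stain, imaged at 20x; PNC prevalence scored by image analysis.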
ALDH1A1 block: ALDH1A1 (human) enzyme inhibition; P00352; Purified ALDH1A1, NADH fluorescence, propionaldehyde substrate; Potency, µM (highest dose often 75.3 µM), for the others: at the highest dose activity, negative = inhibition, most hits filed as inhibitors; 7.3% of 220,000 active; AID 1030; active means well fitted inhibition curve with a large enough effect, not every such curve was filed as active; inconclusive means small, poorly fitted or top-dose-only effect, or another doubt; inactive means no such curve, though single readings can be large or run the other way;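 further: potency means the concentration at half of the fitted maximal effect; plate controls were no enzyme wells and a reference inhibitor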
Target sequence (P00352 whole entry, looked up): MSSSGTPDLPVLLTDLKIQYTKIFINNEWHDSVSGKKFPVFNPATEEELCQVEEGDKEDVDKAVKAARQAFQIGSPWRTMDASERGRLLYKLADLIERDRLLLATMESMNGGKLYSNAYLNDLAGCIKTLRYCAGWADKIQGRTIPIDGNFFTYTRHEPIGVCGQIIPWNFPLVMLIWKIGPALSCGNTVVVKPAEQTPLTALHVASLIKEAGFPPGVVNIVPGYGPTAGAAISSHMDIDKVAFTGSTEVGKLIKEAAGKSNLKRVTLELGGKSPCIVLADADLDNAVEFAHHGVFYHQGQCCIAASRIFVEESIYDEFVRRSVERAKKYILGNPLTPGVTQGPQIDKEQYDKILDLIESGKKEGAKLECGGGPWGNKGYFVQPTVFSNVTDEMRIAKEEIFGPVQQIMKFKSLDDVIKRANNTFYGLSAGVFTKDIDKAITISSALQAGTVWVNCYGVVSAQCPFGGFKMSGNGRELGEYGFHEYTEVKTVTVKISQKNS
GLA inh pH 4.5: blocks human alpha-galactosidase A at pH 4.5; P06280; purified enzyme, 4-MU-alpha-Gal fluorescence, pH 4.5; activity change, negative = inhibition, % at 105 µM; 230,000 tested, under 10 active;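 further: 0% = full activity with enzyme and -100% = basal without enzyme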
12-hLO inh: inhibitors of human 12-lipoxygenase (ALOX12); P18054; Potency, µM (titrated, usually from 57.1 µM), for the others: top-dose activity change, negative = inhibition, most hits filed as inhibitors; purified 12-hLO, xylenol orange hydroperoxide absorbance; AID 1452; 0.12% of 150,000 active; further: potency means the concentration at half of the fitted maximal effect; nearly all actives have a fitted effect of over 55% in size
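Purified human 12hLO (150 nM final) was preincubated with compounds for 15 min at room temperature in 25 mM Hepes pH 7.0, 0.01% Triton X-100, then reacted with 40 uM arachidonic acid for 30 min. Hydroperoxide was detected with ferrous iron/xylenol orange.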
aGal spleen mod: alpha-galactosidase A (human) modulation; human spleen homogenate, 4MU-alpha-Gal fluorescence, 40 min; 0.008% of 240,000 active; Potency, µM (series often up to 80 µM), inactives show top-dose activity change, negative = inhibition, actives largely listed as inhibitors; P06280;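 further: potency means the concentration at half of the fitted maximal effect; 0% = enzyme with vehicle and -100% = no enzyme basal signal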
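Inhibition or activation of alpha-galactosidase in human spleen homogenate is scored by 4-MU fluorescence after 40 min at 37C, pH 5.0, with 1 mM substrate. AC50s come from concentration-response fitted to the Hill equation.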
HPGD inh: blocks human HPGD enzyme activity | Potency, µM, inactives show at the top dose activity change, negative = inhibition, usual class: inhibitors | 4.3% of 150,000 active | AID 894 | purified HPGD, NADH fluorescence kinetic, PGE2 substrate | P15428; active means well fitted inhibition curve with a large enough effect, not every such curve was filed as active; inconclusive means small, poorly fitted or top-dose-only effect, or another doubt; inactive means no such curve, though single readings can be large or run the other way; further: potency means the concentration at half of the fitted maximal effect
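NADH formation kinetics: reaction with 30 uM PGE2 and 1 mM NAD+ (final), 20 nM enzyme, Tris-HCl pH 8 with Tween 20, after 15 min compound preincubation at room temperature. Fluorescence change, last versus first of five reads.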
* marks the source's active call; other numbers are inactive results; u = inconclusive; x = no result given; ! = not confirmed by another sample; [ ] = remark or other dose. In the library only some 10% were active in any assay of this set; here they are far more common. Unless noted, the call rests on the fitted dose curve; in most records, active means well fitted curve in the direction sought with a large enough effect; inconclusive means small, poorly fitted or top-dose-only effect, or another doubt; inactive means no such curve, though single readings can be large; an effect the other way counts as inactive or inconclusive. Unless noted, on the % scale 0 is the no-effect control and ±100 the full control effect.

SMILES | PNC assembly inh | ALDH1A1 block | GLA inh pH 4.5 | 12-hLO inh | aGal spleen mod | HPGD inh
COc1ccc(CC(=O)Nc2oc(-c3ccccc3)c(-c3ccccc3)c2C#N)cc1OC | -100* | 1% | -5 | 3% | -5% | u
COC(=O)C/C=C/[C@@H](C)[C@@H](/C=N/O[C@@H](C)c1cn([C@H](CO)Cc2ccccc2)nn1)NS(=O)(=O)c1ccc(C)cc1 | -20 | 18µM* | 1 | -4% | -1% | -2%
Cn1c(NCCCO)nc2c1c(=O)n(Cc1ccccc1F)c(=O)n2C | -12 | 1% | -2 | 0% | 4% | -2%
O=C1c2cccc3cccc(c23)C(=O)N1c1ccncc1 | -100* | u | -14 | 4% | -2% | u
Cc1ccc(C(=O)C(C)OC(=O)c2ccccc2[N+](=O)[O-])cc1 (stereo not given) | u | -2% | -10 | -1% | 1% | -20%
Cc1cc(=O)[nH]c(SCC(=O)Nc2ccc(Br)cn2)n1 | 70 | 2% | -3 | -4% | -1% | -2%
O=C(c1nnsc1S(=O)c1ccc(Cl)cc1)N1CCOCC1 (stereo not given) | x | 7.1µM* | -1 | x | -2% | x
Nc1c(C(=O)O)sc2nc(-c3ccccc3)cc(-c3ccccc3)c12 | x | 20µM* | 0 | x | -7% | x
CCN(C(=O)CN1C(=S)NC(C)(C)CC1C)c1ccc(C)c(C)c1 (stereo not given) | x | 28µM* | -1 | x | -4% | x
Cc1ccc(C2C(C(=O)c3ccco3)=C(O)C(=O)N2c2ncccn2)cc1 (stereo not given) | x | 7% | -14 | x | -4% | x
O=c1oc2ccccc2c(O)c1/C=C1\C=Nc2ccccc21 | 49 | 13µM* | 4 | -12% | 0% | 2.2µM*
Cc1ccc(C)c(C2=NNC(=NCc3ccccc3)SC2)c1 | x | 18µM* | -17 | x | 6% | x
CC(=O)Nc1ccc(S(=O)(=O)N2CCN(Cc3ccccc3[N+](=O)[O-])CC2)cc1 | x | 22µM* | 7 | x | -3% | x
CCc1cc(C(=O)c2ccc(OC)cc2)c(NC(=O)CN2CCCC2)s1 | x | 10µM* | -12 | x | -9% | x
Cc1cc(=O)oc2cc(OCc3nnc(-c4ccccc4Br)o3)ccc12 | 13 | u | 14 | -2% | u | u
COCCNC(=O)c1ccc(NC(C)=O)cc1 | -21 | -2% | 8 | -2% | -2% | 20µM*
CSc1ccc(S(=O)(=O)NCc2ccccc2Cl)cc1 | 6 | u | -10 | -5% | -8% | 22µM*
Cc1c2oc3c(C)ccc(C(=O)NC4C(=O)NC(C(C)C)C(=O)N5CCCC5C(=O)N(C)CC(=O)N(C)C(C(C)C)C(=O)OC4C)c3nc-2c(C(=O)NC2C(=O)NC(C(C)C)C(=O)N3CCCC3C(=O)N(C)CC(=O)N(C)C(C(C)C)C(=O)OC2C)c(N)c1=O (stereo not given) | x | -3% | x | x | 10% | x
O[C@@H]1CCN2Cc3ccccc3N=C12 | x | x | x | x | 12% | x
CCCN(CC1CC1)C(=O)CSc1ncnc2sc(C)c(C)c12 | -8 | -13% | -3 | 5% | 0% | 28µM*
O=[N+]([O-])c1ccc(Cl)c(/C=N/n2c(COc3ccccc3)n[nH]c2=S)c1 | 15 | 14µM* | 4 | -1% | 1% | 8.9µM*
CCOC(=O)CSc1nc2cc3c(cc2cc1C#N)OCO3 | -127* | -2% | 2 | -9% | -5% | -12%
COC(=O)CN1C(=S)N(c2ccc(OC)cc2)C(=O)/C1=C/c1ccc(N2CCOCC2)cc1 | x | u | -6 | x | 0% | x
CCCCC1(C)OC(=O)C(=Cc2c[nH]c3ccccc23)C(=O)O1 (stereo not given) | x | -12% | -3 | x | -3% | x
CC(C)C[C@@H](CC(=O)N[C@@H](CCC(=O)O)CC(=O)O)NC(=O)[C@@H]1CCCC[C@H]1NC(=O)C[C@H](CCCN)NC(=O)C[C@H](Cc1ccccc1)NC(=O)[C@@H]1CNCC[C@H]1N | x | -4% | 0 | 9% | -29% | -11%
SMILES | PNC assembly inh | ALDH1A1 block | GLA inh pH 4.5 | 12-hLO inh | aGal spleen mod | HPGD inh
COc1cc(C(=O)N/N=C/c2sc(N3CCOCC3)nc2-c2ccccc2)cc(OC)c1OC | x | u | -20 | x | 1% | x
COCCNC(=S)NN=C1CCCCCC1 | x | u | 2 | x | -8% | x
COc1ccccc1OCC(O)CNCc1ccc2c(c1)OCO2 (stereo not given) | x | x | -2 | x | 1% | x
Cc1cccc(NC(=S)N2CCCCCC2)c1 | -106* | u | -6 | -4% | -1% | 3%
Cc1cccc(C)c1NC1=NCCCCC1 | x | 4% | 3 | x | -5% | x
CO/N=C\c1ccc(C(=O)N2[C@H](c3ccc(C)cc3)[C@@H](C)CC[C@H]2C(=O)OC)cc1 | x | 5%[13.5 µM] | x | x | -2%[17.5 µM] | x
CN(CCC#N)S(=O)(=O)c1ccc2[nH]cc(C(=O)NCCc3ccccc3)c(=O)c2c1 | 58 | 25µM* | 6 | -2% | 0% | u
O=C(NCc1ccccc1Cl)c1ccc2c(=O)n(CCCN3CCCC3=O)c(=S)[nH]c2c1 | 29 | 0.63µM* | 7 | 1% | 2% | -12%
COc1cc(CC(=O)Nc2nc(C)cs2)cc(OC)c1OC | x | 10% | 2 | x | 6% | x
Cc1ccc(/C=N/n2c(-c3ccncc3)n[nH]c2=S)o1 | x | -8% | 10 | x | 6% | x
Cc1cc(-n2c(C)cc(C(=O)CSc3nnnn3-c3ccccc3)c2C)no1 | -16 | 7.1µM* | -1 | -7% | 1% | -12%
O=C(CSc1nc2ccc(NC(=O)C3CCCCC3)cc2s1)NCC1CCCO1 (stereo not given) | -10 | -3% | 3 | 3% | -3% | 28µM*
O=C1CC(c2ccc(Cl)cc2)CC(=O)C1CS(=O)(=O)c1ccccc1 (stereo not given) | x | 7.1µM* | -13 | x | 5% | x
Nc1cc(S(=O)(=O)O)ccc1O | x | u | x | 2% | -17% | -6%
NS(=O)(=O)c1ccc(CCNC(=O)C2CCC(CNS(=O)(=O)c3ccc(Br)s3)CC2)cc1 (stereo not given) | x | u | 0 | x | -16% | x
CN1CCN(c2ccnc(-c3ccoc3)n2)CC1 | x | u | x | x | -16% | x
Cc1ccccc1NC(=S)NCCc1ccccn1 | u | 14% | -9 | 1% | 10% | -3%
O=C(c1cc(O)c(O)c([N+](=O)[O-])c1)c1ccccc1F | x | 13µM* | -4 | -30% | 8% | 14µM*
C=C(C)COc1ccc2c(c1)CCC1C2CC[C@]2(C)C(=O)/C(=N/O)CC12 (stereo not given in full) | x | 7%[13.5 µM] | x | 5%[11.4 µM] | x | 2%
CC(=O)n1cc([C@@H]2C=C(C(=O)N3CCN(Cc4ccccc4)CC3)O[C@H](OCc3ccc(CO)cc3)C2)c2ccccc21 | x | 16µM* | -5 | x | -11% | x
C=C(C)COc1ccc(-c2[nH]ncc2Oc2ccccc2OCC)c(O)c1 | -117* | 1.6µM* | 4 | u | 14% | 18µM*
O=C(CN1CCOCC1)Nc1cc(C(F)(F)F)ccc1Cl | x | 14% | 5 | x | -7% | x

Screening data (PubChem BioAssay)
